TRHR enhancer – allosterically enhances the human TRH receptor. TRHR cells, fluo-8 calcium fluorescence, EC20 TRH enhancement. enhancement, % at 2 µM. 360,000 compounds, 0.66% hits. AID 493056; in the data active = enhancement above about 30%
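Enhancer read-out: after compound pinning and an initial kinetic agonist-mode read, an EC20 of TRH (10 nM final) was injected and fluo-8 calcium signal (Ex 480/Em 530) followed at 1 s/cycle for 100 cycles in TRHR-expressing cells.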
TRHR ag – TRH receptor (human) agonism | P34981 | TRHR cells, calcium flux fluo-8, FDSS agonist mode | activation, % at 2 µM | 360,000 compounds, 0.18% hits
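Fluo-8-loaded TRHR cells; 10 s baseline, compound added, kinetic Ca2+ fluorescence read 1/s, agonist mode.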
D1 potentiator – enhances dopamine response at the human D1 receptor. P21728. HEK293 TREx D1 cells, calcium flux, dopamine EC20 potentiation. potentiation, % at 10 µM. 360,000 compounds, 0.036% hits; in the data active = potentiation above about 30%
Target sequence (P21728 whole entry, looked up): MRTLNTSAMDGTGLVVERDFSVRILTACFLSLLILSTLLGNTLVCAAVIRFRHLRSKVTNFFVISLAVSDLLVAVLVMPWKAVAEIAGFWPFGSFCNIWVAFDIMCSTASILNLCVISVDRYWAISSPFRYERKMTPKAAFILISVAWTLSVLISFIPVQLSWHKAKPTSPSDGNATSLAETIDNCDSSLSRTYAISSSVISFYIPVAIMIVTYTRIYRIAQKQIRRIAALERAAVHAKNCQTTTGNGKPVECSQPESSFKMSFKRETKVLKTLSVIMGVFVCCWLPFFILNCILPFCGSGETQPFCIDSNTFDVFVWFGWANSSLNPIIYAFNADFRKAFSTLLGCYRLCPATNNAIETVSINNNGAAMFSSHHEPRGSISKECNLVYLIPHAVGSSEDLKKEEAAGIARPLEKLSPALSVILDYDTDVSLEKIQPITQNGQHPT
D1 ag – human D1 receptor agonism; HEK293 T-REx D1 cells, calcium flux, agonist mode; activation, % at 2 µM; 360,000 compounds, 1% hits; AID 504660
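Tetracycline-induced HEK293 TREx D1 cells, force-coupled to calcium signalling, were dye-loaded with a no-wash calcium kit. Compound was pin-added after a 10 s baseline. Fluorescence was read kinetically at 1 cycle/s for 180 s, with calcium rises flagged as agonism.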
D1 antag – blocks dopamine activation of the human D1 receptor; P21728; HEK293 TREx D1 cells, calcium flux, dopamine EC80; stronger effect = lower value; activity change, negative = inhibition, % at 10 µM; 360,000 compounds, 3.2% hits; AID 504652; in the data active = activity change below about -30%
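After overnight tetracycline induction at 30 C, force-coupled D1 HEK293 cells took up a no-wash calcium dye at room temperature. Compounds were added and monitored 180 s, and the response to EC80 dopamine was then recorded.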
Each line names hits and unclear results; the compound was inactive in the other large screens. In the library only some 4.7% were active in any assay of this set; here they are far more common. Cut-off read from the data, not from the text of the source, unless noted: active = activation above about 30%; inactive = the rest.

N#C/C(=C\c1sc(N2CCOCC2)nc1-c1ccccc1)C(=O)Nc1cccc2ccccc12	D1 ag 40.1
CC1(c2ccccc2)NC(=O)N(CC(=O)Nc2ccccc2N2CCCC2)C1=O (stereo not drawn)	D1 ag 38
CCOC(=O)N1CCC(NC(=O)c2ccc3c(c2)N(Cc2ccc(F)cc2)C(=O)c2ccccc2S3=O)CC1 (stereo not drawn)	TRHR enhancer 37.3
O=C1C2C3CCCC3=C3CCCC3C2C(=O)N1c1ccccc1Cl (stereo not drawn)	none
Cc1cccc(N2CCN(S(=O)(=O)c3c(C)[nH]c(C)c3C(=O)N3CCCCC3)CC2)c1C	TRHR enhancer 30.3
COC(=O)c1cc(NC2(c3ccccc3)C(=O)c3ccccc3C2=O)cc(C(=O)OC)c1	none
O=C(CCC(=O)N1CCOc2ccccc21)NCCCN1CCN(Cc2ccccc2)CC1	D1 antag -38
Cc1nc2nncn2c(NCc2ccc(F)cc2)c1C	none
COc1ccccc1CNCc1cc(Br)ccc1OC	D1 ag 37
CCN1CCN(CCCNC(=O)c2ccc(/C=C3/Oc4ccccc4N(Cc4cccc(C)c4)C3=O)cc2)CC1	D1 ag 39, D1 antag -37
COc1ccccc1Cc1nc2ccccc2nc1SCC(=O)N1CCN(c2ccccc2)CC1	none
CCc1ccc(-n2c(N3CCN(c4ccc(F)cc4)CC3)nc3ccccc3c2=O)cc1	none
Cc1cccc(CC(C)NC(=O)c2cc(COc3ccc(C)c(C)c3)on2)n1 (stereo not drawn)	none
COc1ccc(N2CCN(C(=O)COC(=O)c3cc(S(=O)(=O)N(C)C)ccc3N3CCCC3)CC2)cc1	D1 antag -48
O=C(Nc1cccc(F)c1)c1ccccc1	none
O=C(CCc1nc(-c2ccccc2)no1)Nc1cc(C(F)(F)F)ccc1Cl	D1 ag 60.9
COc1ccccc1COC(=O)Nc1c(C)nn(C)c1Cl	D1 antag -43
O=C(c1ccc2c(=O)n3c(nc2c1)CCCCC3)N1CCN(c2ccc(F)cc2)CC1	D1 antag -49.9
Cc1cc(OCCOCCNC(C)C)cc(C)c1Cl	none
Cc1cc(C)nc(SCC(=O)Nc2cccc(S(=O)(=O)N(C)C)c2)n1	D1 antag -30.5
O=C(NCCCCNC(=O)c1ccc(Br)cc1)c1ccc(Br)cc1	D1 antag -33
O=C(CCC1N=C2c3ccccc3N=C(SCc3ccccc3F)N2C1=O)NC1CCCCC1 (stereo not drawn)	none
CCOC(=O)/C(C#N)=C\C=C1C=CN(C)C=C1	D1 ag 45
FC(F)(F)c1cc(-c2ccco2)nc(NCc2ccccc2)n1	none
CCOC(=O)c1ccccc1NC(=O)c1cc2c(s1)-c1ccccc1SC2	D1 antag -45.1
O=C1NC(=O)C(CC(=O)N(Cc2ccco2)C2(C(=O)NC3CCCC3)CCCCC2)N1 (stereo not drawn)	TRHR enhancer 33
O=C(Nc1ccc(Oc2cccc(C(F)(F)F)c2)nc1)c1cccs1	D1 ag 32, D1 antag -45
CCOC(=O)N1CCC(NC(=O)C2CCCN(Cc3nc(-c4ccc(CC)cc4)oc3C)C2)CC1 (stereo not drawn)	D1 ag 36.5, D1 antag -33.8
O=C(N/N=C/c1ccc(Cl)s1)C(O)c1ccccc1 (stereo not drawn)	D1 antag -37
CCOCc1c(C(=O)N2CCN(CC(=O)Nc3ccc(F)cc3)CC2)oc2ccccc12	D1 antag -34
CC(=O)c1cc(-c2ccccc2)n(CCC(=O)Nc2nc3c(C)cccc3s2)c1C	none
Cc1cc(C)c(C(=O)NC2CC(C)(C)Cc3c2cnn3-c2cccc(F)c2)[nH]1 (stereo not drawn)	none
CC1CCN(S(=O)(=O)c2ccc3c(ccc(=O)n3CC(=O)NCc3ccccc3Cl)c2)CC1	none
Cc1cc(NC(=O)c2c(-c3c(Cl)cccc3Cl)noc2C)n(C)n1	D1 antag -50
CCCCn1c(SCC(=O)c2ccccc2)nc2sc3c(c2c1=O)CCCC3	none
CC(=O)NC(=S)Nc1ccc(S(=O)(=O)N2CCOCC2)cc1	TRHR enhancer 32
CC1CCN(S(=O)(=O)c2ccc3c(c2)N(CC(=O)NC(C)c2ccccc2)C(=O)CS3)CC1 (stereo not drawn)	none
CC(=O)c1cccc(N(C(=O)Cn2nnc3ccccc32)C(C(=O)NCc2ccccc2)c2ccc(F)cc2)c1 (stereo not drawn)	none
CCc1ccc(NS(=O)(=O)c2cc(-c3cnc(C4CC4)o3)ccc2C)cc1	none
O=C(Cc1ccccc1)Nc1ccc(SC(F)F)cc1	D1 antag -40
CN(C)S(=O)(=O)c1cccc(NC(=O)COC(=O)CCC(=O)c2cccs2)c1	D1 antag -34
O=C(COc1ccccc1F)Nc1ccc2nc(SCC(=O)N3CCCC3)sc2c1	none
CCn1c(C(=O)N2CCC(C(=O)N3CCN(c4cc(C)ccc4C)CC3)CC2)cc2sccc21	D1 antag -36
Cc1cccc(C(=O)NC(=S)Nc2ccc(S(=O)(=O)N3CCN(C)CC3)cc2)c1	none
COc1ccc(CSc2ccc(S(=O)(=O)N3CCCCC3)cn2)cc1F	D1 antag -42
CC1=CC(C)(C)Nc2ccc(C)cc21	none
CCSc1ncc(/C=N/Nc2ccc([N+](=O)[O-])cc2)n1C	D1 ag 37
COc1ccccc1N1CCN(c2cc(C)nc3nncn23)CC1	none
Cc1c(-c2nsc(NC(=O)c3ccc(Cl)cc3)n2)nnn1-c1ccc(C(C)C)cc1	none
CCOc1ccccc1CNC(=O)CCCn1nc(C)c2sc3ccccc3c2c1=O	none
Cc1ccc(CNC(=O)CNC(=S)N(Cc2ccccc2)Cc2ccccc2F)cc1	D1 antag -30.4
Cc1ccccc1OCC(=O)OCc1cc(=O)n2nc(C3CCCCC3)sc2n1	none
Cc1ccc(Cn2c(CNC(=O)CCc3ccccc3)nc3cccnc32)cc1	none
O=C(NC1CC(=O)N(c2ccc(F)cc2)C1)c1ccc(S(=O)(=O)N2CCCCC2)cc1 (stereo not drawn)	none (no result: D1 antag)
COC(=O)c1sccc1S(=O)(=O)N1CCN(c2cccc(C)c2C)CC1	none
CCC(C)Sc1oc(-c2ccco2)nc1S(=O)(=O)c1ccc(Cl)cc1 (stereo not drawn)	none
Cc1nc2c(c(C)nn2-c2ccccc2)c(C)c1CCC(=O)Nc1ccc(F)cc1	none
CCC(NC(=S)NCc1ccc(F)cc1)c1ccc(C)cc1 (stereo not drawn)	D1 ag 60
Cn1cnc(S(=O)(=O)N2CCN(c3cccc(C(F)(F)F)c3)CC2)c1	D1 antag -32.1
COc1cc2c(cc1OC)C(COc1cc(C)cc(C)c1)N(C(=O)C(C)(C)C)CC2 (stereo not drawn)	none
COc1cc(CN(CCc2c(C)[nH]c3ccc(C)cc23)C(=S)NC(C)(C)C)cc(OC)c1OC	D1 ag 30
COc1ccccc1OCC(=O)N(Cc1ccco1)Cc1ccccc1F	none
CCc1cccc(NC(=O)CCS(=O)(=O)c2ccc3c(c2)NC(=O)CO3)c1	none

From PubChem
